For seven sequences, binding signal results are on record in paper PMC7862700, “An all-to-all approach to the identification of sequence-specific readers for epigenetic DNA modifications on cytosine”.

Experiment in all cases: DAPPL (digital affinity profiling via proximity ligation, sequencing); 10 mM Tris-HCl pH 7.5, 50 mM NaCl, 1 mM DTT, 4% glycerol, room temperature, 30 min; GST-TFs on glutathione beads, 16-mer random dsDNA library, 0.1% formaldehyde crosslink after washing; high values mean tight binding
Conditions in all cases: protein: recombinant; tags: N-terminal GST; dsDNA, one strand shown

For one test, the target named is T1, ERF (Homo sapiens, UniProt P50548 1-548).
T1 sequence: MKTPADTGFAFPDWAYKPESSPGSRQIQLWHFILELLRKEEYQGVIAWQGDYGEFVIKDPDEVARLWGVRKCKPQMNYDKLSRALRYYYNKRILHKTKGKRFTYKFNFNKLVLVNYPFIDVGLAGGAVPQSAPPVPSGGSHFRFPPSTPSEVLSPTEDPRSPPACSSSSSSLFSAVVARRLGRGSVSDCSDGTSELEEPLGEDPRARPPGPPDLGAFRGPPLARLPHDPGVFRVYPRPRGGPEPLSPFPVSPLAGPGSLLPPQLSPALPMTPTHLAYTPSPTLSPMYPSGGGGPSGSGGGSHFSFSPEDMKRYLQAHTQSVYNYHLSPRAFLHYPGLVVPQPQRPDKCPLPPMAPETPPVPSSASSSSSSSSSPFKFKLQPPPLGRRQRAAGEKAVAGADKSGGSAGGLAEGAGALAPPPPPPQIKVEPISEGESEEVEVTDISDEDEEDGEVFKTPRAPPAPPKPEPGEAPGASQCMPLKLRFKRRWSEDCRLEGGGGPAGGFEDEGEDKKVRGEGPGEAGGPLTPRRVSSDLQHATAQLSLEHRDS
Put shortly: (§1)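 Sequencing on an Illumina NextSeq500 followed washing, crosslinking with 0.1% formaldehyde, proximity ligation (BsaI/T4 ligase, 1 h, 37 °C) and PCR amplification of pools that had been incubated for 30 min at room temperature with 200 nmole of a random double-stranded 16-mer DNA library in Tris/NaCl/DTT/glycerol buffer. Each pool held DNA-barcoded human transcription factors, expressed in yeast as GST fusions and captured on glutathione beads, plus a tag-only sample. Binding signal is a hexamer's read frequency for a factor divided by its frequency in the tag-only sample.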

In another test the target is T2, ETV3L (Homo sapiens, UniProt Q6ZN32 1-361).
T2 sequence: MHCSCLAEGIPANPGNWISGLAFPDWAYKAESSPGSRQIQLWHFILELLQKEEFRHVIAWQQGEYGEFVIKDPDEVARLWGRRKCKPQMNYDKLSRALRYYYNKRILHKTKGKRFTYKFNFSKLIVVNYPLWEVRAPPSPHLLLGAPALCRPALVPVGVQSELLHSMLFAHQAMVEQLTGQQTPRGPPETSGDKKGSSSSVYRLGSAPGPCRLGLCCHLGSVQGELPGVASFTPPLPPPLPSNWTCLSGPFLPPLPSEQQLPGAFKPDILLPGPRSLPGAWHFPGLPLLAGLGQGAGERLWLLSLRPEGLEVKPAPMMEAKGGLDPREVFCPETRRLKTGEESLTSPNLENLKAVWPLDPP
Put shortly: as §1

In another test the target is T3, ETS2 (Homo sapiens, UniProt P15036 1-469).
T3 sequence: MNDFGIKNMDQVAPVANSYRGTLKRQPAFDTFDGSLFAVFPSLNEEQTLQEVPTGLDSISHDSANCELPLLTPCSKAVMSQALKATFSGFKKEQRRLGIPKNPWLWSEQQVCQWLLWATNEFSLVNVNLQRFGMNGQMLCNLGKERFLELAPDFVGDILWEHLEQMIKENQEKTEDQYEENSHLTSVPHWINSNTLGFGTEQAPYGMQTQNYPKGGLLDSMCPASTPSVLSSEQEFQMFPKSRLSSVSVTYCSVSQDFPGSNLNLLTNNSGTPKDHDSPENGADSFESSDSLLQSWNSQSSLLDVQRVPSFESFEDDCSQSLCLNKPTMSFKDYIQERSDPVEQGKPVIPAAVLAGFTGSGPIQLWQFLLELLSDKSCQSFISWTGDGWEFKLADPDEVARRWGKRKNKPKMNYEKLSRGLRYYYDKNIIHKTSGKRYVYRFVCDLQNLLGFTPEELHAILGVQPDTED
Put shortly:
as §1

Another test addresses T4, SPDEF (Homo sapiens, UniProt O95238 1-335).
T4 sequence: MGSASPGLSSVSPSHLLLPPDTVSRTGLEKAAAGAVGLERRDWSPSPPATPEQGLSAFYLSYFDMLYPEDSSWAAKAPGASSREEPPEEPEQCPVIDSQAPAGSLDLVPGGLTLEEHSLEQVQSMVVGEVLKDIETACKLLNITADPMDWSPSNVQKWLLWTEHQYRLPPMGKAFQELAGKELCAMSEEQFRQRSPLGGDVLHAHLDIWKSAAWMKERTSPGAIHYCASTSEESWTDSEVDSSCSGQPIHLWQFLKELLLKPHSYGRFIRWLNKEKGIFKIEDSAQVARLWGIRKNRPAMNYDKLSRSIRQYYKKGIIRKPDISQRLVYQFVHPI
Summed up:
as §1

The next test concerns the target T5, ETV7 (Homo sapiens, UniProt Q9Y603 1-341).
T5 sequence: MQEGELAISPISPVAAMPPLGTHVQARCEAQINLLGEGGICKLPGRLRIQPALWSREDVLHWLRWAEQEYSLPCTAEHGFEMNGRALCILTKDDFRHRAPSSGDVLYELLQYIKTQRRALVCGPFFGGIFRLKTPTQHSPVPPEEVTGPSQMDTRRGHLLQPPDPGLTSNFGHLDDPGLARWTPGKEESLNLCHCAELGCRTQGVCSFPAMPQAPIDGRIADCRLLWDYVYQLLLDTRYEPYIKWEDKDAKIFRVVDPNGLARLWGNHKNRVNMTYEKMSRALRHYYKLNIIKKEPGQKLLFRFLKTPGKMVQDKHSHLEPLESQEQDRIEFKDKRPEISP
Put shortly:
as §1

The target of a further test is T6, ELF5 (Homo sapiens, UniProt Q9UKW6-2 1-255).
T6 sequence: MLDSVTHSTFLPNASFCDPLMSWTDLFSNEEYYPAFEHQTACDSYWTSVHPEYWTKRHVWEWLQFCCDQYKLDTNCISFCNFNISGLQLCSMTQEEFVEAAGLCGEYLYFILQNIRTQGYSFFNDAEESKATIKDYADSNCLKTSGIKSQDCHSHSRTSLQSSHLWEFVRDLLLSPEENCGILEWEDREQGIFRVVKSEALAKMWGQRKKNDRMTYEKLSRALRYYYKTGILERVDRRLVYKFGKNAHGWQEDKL
Summed up: as §1

Another test addresses T7, ETV3 (Homo sapiens, UniProt P41162-2 1-143).
T7 sequence: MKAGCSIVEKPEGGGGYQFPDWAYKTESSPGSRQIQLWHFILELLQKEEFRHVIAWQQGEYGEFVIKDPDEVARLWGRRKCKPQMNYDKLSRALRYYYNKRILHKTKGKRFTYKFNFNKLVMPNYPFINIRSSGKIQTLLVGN
Summed up: as §1

The next test deals with ETV6 (Homo sapiens, UniProt P41212 1-452). Put shortly:
as §1

ETV6, sequence (P41212 whole entry): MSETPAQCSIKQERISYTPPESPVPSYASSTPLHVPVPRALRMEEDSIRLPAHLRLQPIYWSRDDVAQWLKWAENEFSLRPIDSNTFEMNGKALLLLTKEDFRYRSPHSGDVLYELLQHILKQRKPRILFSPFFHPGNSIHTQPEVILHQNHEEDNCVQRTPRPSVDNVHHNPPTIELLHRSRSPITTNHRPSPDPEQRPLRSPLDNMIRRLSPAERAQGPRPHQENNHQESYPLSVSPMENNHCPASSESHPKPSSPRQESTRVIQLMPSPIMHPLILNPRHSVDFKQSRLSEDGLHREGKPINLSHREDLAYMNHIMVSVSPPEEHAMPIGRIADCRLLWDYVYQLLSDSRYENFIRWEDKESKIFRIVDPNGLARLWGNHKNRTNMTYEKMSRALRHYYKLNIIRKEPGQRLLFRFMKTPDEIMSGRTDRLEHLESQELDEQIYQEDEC

Consider TACAGG, for which the binding signal with ERF was 1.1 fold enrichment (6-mer frequency, TF over GST control); in the test with ETV3L it was 1.27 fold enrichment (6-mer frequency, TF over GST control); with ETS2 it was 1.08 fold enrichment (6-mer frequency, TF over GST control); with SPDEF, 1.39 fold enrichment (6-mer frequency, TF over GST control); with ETV7, 1.12 fold enrichment (6-mer frequency, TF over GST control); in the test with ELF5, 1.22 fold enrichment (6-mer frequency, TF over GST control). Also, the binding signal in the test with ETV3 is 1.18 fold enrichment (6-mer frequency, TF over GST control); with ETV6, 1.19 fold enrichment (6-mer frequency, TF over GST control).

In the case of CACATC, the binding signal was 1.39 fold enrichment (6-mer frequency, TF over GST control) in the test with ERF; 1.41 fold enrichment (6-mer frequency, TF over GST control) with ETV3L; 1.38 fold enrichment (6-mer frequency, TF over GST control) with ETS2; 2.09 fold enrichment (6-mer frequency, TF over GST control) with SPDEF; 1.38 fold enrichment (6-mer frequency, TF over GST control) with ETV7; 1.42 fold enrichment (6-mer frequency, TF over GST control) with ELF5. Further, the binding signal in the test with ETV3 is 1.49 fold enrichment (6-mer frequency, TF over GST control); with ETV6 it was 1.5 fold enrichment (6-mer frequency, TF over GST control).

Take TTCGCG: the binding signal in the test with ERF was 1.23 fold enrichment (6-mer frequency, TF over GST control); in the test with ETV3L, 1.15 fold enrichment (6-mer frequency, TF over GST control); with ETS2, 1.1 fold enrichment (6-mer frequency, TF over GST control); with SPDEF, 1.15 fold enrichment (6-mer frequency, TF over GST control); with ETV7, 1.08 fold enrichment (6-mer frequency, TF over GST control); with ELF5, 1.07 fold enrichment (6-mer frequency, TF over GST control). For the same sequence, the binding signal in the test with ETV3 was 1.12 fold enrichment (6-mer frequency, TF over GST control); with ETV6, 1.17 fold enrichment (6-mer frequency, TF over GST control).

With CACGAA, the binding signal in the test with ERF was 1.18 fold enrichment (6-mer frequency, TF over GST control); with ETV3L, 1.01 fold enrichment (6-mer frequency, TF over GST control); in the test with ETS2 it was 1.12 fold enrichment (6-mer frequency, TF over GST control); in the test with SPDEF it was 1.08 fold enrichment (6-mer frequency, TF over GST control); in the test with ETV7 it was 1.16 fold enrichment (6-mer frequency, TF over GST control); with ELF5 it was 1.02 fold enrichment (6-mer frequency, TF over GST control). In addition, the binding signal with ETV3 was 1.05 fold enrichment (6-mer frequency, TF over GST control); in the test with ETV6 it was 1.07 fold enrichment (6-mer frequency, TF over GST control).

As for TGGGCT, the binding signal in the test with ERF is 1.27 fold enrichment (6-mer frequency, TF over GST control); in the test with ETV3L it was 1.45 fold enrichment (6-mer frequency, TF over GST control); with ETS2, 1.5 fold enrichment (6-mer frequency, TF over GST control); in the test with SPDEF, 1.28 fold enrichment (6-mer frequency, TF over GST control); with ETV7, 1.49 fold enrichment (6-mer frequency, TF over GST control); with ELF5 it was 1.32 fold enrichment (6-mer frequency, TF over GST control). Also, the binding signal with ETV3 is 1.41 fold enrichment (6-mer frequency, TF over GST control); with ETV6 it was 1.32 fold enrichment (6-mer frequency, TF over GST control).

Regarding TATACT, the binding signal with ERF was 1.3 fold enrichment (6-mer frequency, TF over GST control); with ETV3L, 1.29 fold enrichment (6-mer frequency, TF over GST control); in the test with ETS2 it was 1.38 fold enrichment (6-mer frequency, TF over GST control); with SPDEF, 1.52 fold enrichment (6-mer frequency, TF over GST control); with ETV7 it was 1.31 fold enrichment (6-mer frequency, TF over GST control); with ELF5, 1.34 fold enrichment (6-mer frequency, TF over GST control). The binding signal is 1.34 fold enrichment (6-mer frequency, TF over GST control) with ETV3 and 1.45 fold enrichment (6-mer frequency, TF over GST control) with ETV6.

Regarding TGTACT, the binding signal with ERF was 1.11 fold enrichment (6-mer frequency, TF over GST control); with ETV3L it was 1.26 fold enrichment (6-mer frequency, TF over GST control); with ETS2, 1.27 fold enrichment (6-mer frequency, TF over GST control); in the test with SPDEF it was 1.71 fold enrichment (6-mer frequency, TF over GST control); in the test with ETV7, 1.24 fold enrichment (6-mer frequency, TF over GST control); with ELF5, 1.37 fold enrichment (6-mer frequency, TF over GST control). Further, the binding signal with ETV3 was 1.22 fold enrichment (6-mer frequency, TF over GST control); with ETV6 it was 1.28 fold enrichment (6-mer frequency, TF over GST control).
